High-throughput results: PubChem BioAssay, several laboratories
The list is not random: actives were taken first. Their share in the collection is about 3.8%.
ADAM17 inh = ADAM17 inhibition, QFRET primary screen. 0.83% of 370,000 active. inhibition, % at 6.95 µM. AID 720648. recombinant ADAM17, EDANS/DABCYL FRET peptide cleavage. P78536;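 active = inhibition above the mean of compounds lying between control limits plus 3 SD, set per campaign, cut at about 8.5% in these data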;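 note: 0% = DMSO-only wells as the low control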
ADAM10 inh = inhibitors of human ADAM10. recombinant ADAM10, EDANS/DABCYL FRET peptide cleavage, 3 h. AID 720582. O14672. 0.62% of 370,000 active. inhibition, % at 7 µM;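 active = inhibition above a per-campaign cutoff equal to the mean of compounds falling between control-based bounds plus 3 SD, cut at about 20% in these data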;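 note: 0% = DMSO wells while the 100% control is not disclosed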
FGF22 binding = shifts melting point of recombinant human FGF22 | recombinant FGF22 thermal shift, SYPRO orange fluorescence; percent of sucrose octasulfate shift, DMSO zero | activity (Tm shift, normalised), % at 9.99 µM | AID 651658 | 1.5% of 340,000 active | Q9HCT0;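 active = mean Tm shift, scaled 0 neutral to 100 positive control, at about 1.3% or above, every replicate too, limit read from the data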
Target sequence (Q9HCT0 whole entry, looked up): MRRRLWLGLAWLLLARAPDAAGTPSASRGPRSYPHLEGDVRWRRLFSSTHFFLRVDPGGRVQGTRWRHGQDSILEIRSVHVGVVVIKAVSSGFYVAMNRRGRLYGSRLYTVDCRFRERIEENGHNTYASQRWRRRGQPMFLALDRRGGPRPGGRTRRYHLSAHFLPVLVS
rRNA inh HTS = inhibitors of bacterial rRNA selective over humanized ribosomes; GFP signal change (wild-type ribosome), % (concentration not given with the values); 1.6% of 350,000 active; E. coli WT GFP vs humanized-ribosome RFP mutants, fluorescence, 24 h; stronger effect = lower value; DMSO median 0, no signal -100;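 active = significant combined selectivity score with lowered wild-type GFP, culture density cut under 30%, mutant RFP and density less affected; inactive = any of these conditions unmet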
proKLK7 act = activators of human kallikrein-7 zymogen. P49862. purified proKLK7, EDANS-DABCYL substrate fluorescence; 100% is mature enzyme control, 0% vehicle. activation, % at 7 µM. 0.9% of 370,000 active;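 active = activation above the mean of all tested compounds plus 3 SD, computed per campaign excluding outliers beyond control limits, cut at about 13% in these data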
Target sequence (P49862 whole entry, looked up): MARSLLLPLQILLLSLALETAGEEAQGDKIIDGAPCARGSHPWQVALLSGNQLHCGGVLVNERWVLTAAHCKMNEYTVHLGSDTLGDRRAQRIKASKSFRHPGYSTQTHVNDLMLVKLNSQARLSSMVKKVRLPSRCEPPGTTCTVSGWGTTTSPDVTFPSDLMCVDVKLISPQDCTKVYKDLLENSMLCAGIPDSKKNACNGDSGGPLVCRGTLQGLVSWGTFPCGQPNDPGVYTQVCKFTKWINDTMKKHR
Active calls of the source: *.

For COc1cc(/C=C2\SC(c3ccc(C)cc3)=NC2=O)cc(OC)c1O the results were ADAM17 inh 0, ADAM10 inh -9, FGF22 binding 0, rRNA inh HTS 3 and proKLK7 act 1.
For [O-]/C(=C(\C(=S)Nc1ccc(SC(F)F)cc1)[n+]1cccc(CO)c1)c1ccc(Cl)s1 the results were ADAM17 inh 4, ADAM10 inh 7, FGF22 binding 0, rRNA inh HTS -31* and proKLK7 act 0.
O=S1(=O)N=C(N/N=C/c2ccc(Br)o2)c2ccccc21 was read as ADAM17 inh 4, ADAM10 inh 7, FGF22 binding 43*, rRNA inh HTS 7 and proKLK7 act 0.
O=C(c1ccco1)c1nnn(Cc2ccccc2)c1-c1ccccc1 was read as ADAM17 inh 1, ADAM10 inh 4, FGF22 binding 0, rRNA inh HTS -36* and proKLK7 act 1.
`Cc1cc(Br)ccc1SCC(=O)OCC(=O)NCc1ccco1` gave ADAM17 inh 1, ADAM10 inh 2, FGF22 binding 0, rRNA inh HTS -18* and proKLK7 act 0.
Screening N#Cc1cc([N+](=O)[O-])ccc1N1CCN(c2ccccc2O)CC1 returned ADAM17 inh -2, ADAM10 inh 11, FGF22 binding -1, rRNA inh HTS -24* and proKLK7 act -1.
Screening Cn1nc(C(=O)N2CCOCC2)c([N+](=O)[O-])c1C(=O)N1CCOCC1 returned ADAM17 inh -1, ADAM10 inh 5, FGF22 binding 44*, rRNA inh HTS 19 and proKLK7 act -1.
C[C@@H]1CN([C@H](C)CO)C(=O)c2cc(NC(=O)CCN3CCOCC3)ccc2O[C@H]1CN(C)S(C)(=O)=O was read as FGF22 binding 0 and rRNA inh HTS 2.
Screening Cc1cc(C)nc(NS(=O)(=O)c2ccc(N/C=C\C(=O)c3ccc(Cl)cc3)cc2)n1 returned ADAM17 inh -5, ADAM10 inh 0 and proKLK7 act -1.
`C[C@@H]1CN([C@H](C)CO)C(=O)c2cc(NC(=O)C3CCCCC3)ccc2O[C@@H](C)CCCCO[C@@H]1CN(C)S(C)(=O)=O` gave rRNA inh HTS -1.
c1ccc(Cn2cnc3ccccc32)cc1 was read as ADAM17 inh 7, ADAM10 inh 2 and proKLK7 act -1.
For Cn1nnnc1SCC(=O)NNC(=O)c1ccc(Cl)cc1 the results were ADAM17 inh -1, ADAM10 inh 5, FGF22 binding 44*, rRNA inh HTS 7 and proKLK7 act -1.
For C[C@H](CO)N1C[C@H](C)[C@H](CN(C)C(=O)Nc2ccccc2)Oc2ccc(NC(=O)Nc3ccc(C(F)(F)F)cc3)cc2C1=O the results were FGF22 binding 0 and rRNA inh HTS 1.
`COc1ccccc1/C=C/C(=O)Oc1cccc2cccnc12` gave ADAM17 inh -12, ADAM10 inh -56, FGF22 binding 43*, rRNA inh HTS 1 and proKLK7 act 0.
For COc1ccc(C(=O)Nc2cc(C)on2)cc1OC the results were ADAM17 inh -4, ADAM10 inh -2, FGF22 binding 0, rRNA inh HTS 1 and proKLK7 act 0.
C/C(N)=C(/C#N)C(=O)COC(=O)c1ccccc1C(=O)c1ccc(C)cc1 was read as ADAM17 inh -4, ADAM10 inh 3, FGF22 binding 0, rRNA inh HTS -21* and proKLK7 act 0.
Screening O=C1NC[C@@H](CCCCN2C[C@H](Cc3ccccc3)N(CC3CCCCC3)C(=O)C2=O)N(Cc2ccccc2)C1=O returned ADAM17 inh -2, ADAM10 inh -5, FGF22 binding 5.4*, rRNA inh HTS -32 and proKLK7 act 0.
`Oc1ccc(Br)cc1-c1ccnn1-c1ccccc1` gave ADAM17 inh -2, ADAM10 inh -1, FGF22 binding 0, rRNA inh HTS -39* and proKLK7 act -2.
`C/C=C/C(=O)OCC(=O)Nc1cc(OC)c([N+](=O)[O-])cc1C` gave ADAM17 inh 0, ADAM10 inh 3, FGF22 binding 0, rRNA inh HTS 5 and proKLK7 act 0.
`CCOc1ccccc1NC(=O)c1ccccc1-c1ccccc1` gave ADAM17 inh 2, ADAM10 inh 5, FGF22 binding 0, rRNA inh HTS -15 and proKLK7 act 0.
For CC(C)Cn1c(SCC(=O)N2CC(=O)Nc3ccccc32)nc2ccccc21 the results were ADAM17 inh -1, ADAM10 inh 1 and proKLK7 act 0.
COCCCNC(=S)N/N=C/c1ccc(OC)cc1 was read as ADAM17 inh -1, ADAM10 inh -2, FGF22 binding 0, rRNA inh HTS -6 and proKLK7 act 0.
For O=C(NC1=NCCS1)c1ccc(Cl)c(S(=O)(=O)N2CCOCC2)c1 the results were ADAM17 inh 0, ADAM10 inh 11, FGF22 binding 43*, rRNA inh HTS 8 and proKLK7 act -1.
CCC(=O)Nc1ccc2c(c1)OC[C@@H](C)N(Cc1cccnc1)C[C@H](C)[C@@H](OC)CN(C)C2=O was read as FGF22 binding 0 and rRNA inh HTS 0.
`CCOc1cc(/C=C2/C(=N)N3C(=NC2=O)SN=C3S(=O)(=O)C(C)C)ccc1OC(=O)c1ccco1` gave ADAM17 inh -20, ADAM10 inh -49, rRNA inh HTS 0 and proKLK7 act 1.
Screening CCOC(=O)COc1cc(-n2c(=S)[nH]c3ccccc3c2=O)c(Cl)cc1Cl returned ADAM17 inh 4, ADAM10 inh 4, FGF22 binding 0, rRNA inh HTS -23* and proKLK7 act 0.
`CO[C@@H](CN(C)S(=O)(=O)c1ccc(F)cc1)[C@H](C)CN(C(=O)Nc1ccccc1F)[C@H](C)CO` gave FGF22 binding 0 and rRNA inh HTS -4.
Screening CCC(C)NC(=O)C1CCCN1S(=O)(=O)c1ccc(Cl)cc1 (stereo unspecified) returned ADAM17 inh 1, ADAM10 inh -5, FGF22 binding 0, rRNA inh HTS 2 and proKLK7 act 0.
Cc1ccc2nc(SC(C)C(=O)N3CC(C)OC(C)C3)[nH]c2c1 (stereo unspecified) was read as ADAM17 inh -3, ADAM10 inh -1, FGF22 binding 43*, rRNA inh HTS 18 and proKLK7 act 0.
For COc1ccc(Oc2ccc(N/C=C/C(=O)C(C)(C)C)cc2)cc1 the results were ADAM17 inh 0, ADAM10 inh -1, FGF22 binding 0, rRNA inh HTS 9 and proKLK7 act 0.
